# Data from PubChem BioAssay (EPA / NIEHS).
# Activity calls are given as the source filed them. Rule for the calls: active = hit-call score of the fitted dose curve at least 0.9, where 1 is the maximum; inactive = score below 0.9.
# Target: Heat shock factor protein 1 (Homo sapiens) (UniProt Q00613)
# Test: ATG_HSE_CIS: Attagene CIS-FACTORIAL HepG2 Assay for human Heat Shock Transcription Factor 1 (HSE) (AID 2282953)
# Details: HepG2 HSE cis-reporter, Attagene RNA transcription; actives raise or lower the signal
# Method: ATG_CIS is a cell-based, multiplexed-readout assay that uses HepG2, a human liver cell line, with measurements taken at 24 hours after chemical dosing in a 24-well plate.ATG_HSE_CIS is one of 52 assay component(s) measured or calculated from the ATG_CIS assay. It is designed to make measurements of mRNA induction, a form of inducible reporter, as detected with fluorescence intensity signals by Reverse transcription polymerase chain reaction (RT-PCR) and Capillary electrophoresis technology.Data from the assay component ATG_HSE_CIS was analyzed into 1 assay endpoint. This assay endpoint, ATG_HSE_CIS, was analyzed with bidirectional fitting relative to DMSO as the negative control and baseline of activity. Using a type of inducible reporter, measures of mRNA for gain or loss-of-signal activity can be used to understand the reporter gene at the transcription factor-level as they relate to the gene HSF1. Furthermore, this assay endpoint can be referred to as a primary readout, because this assay has produced multiple assay endpoints where this one serves a reporter gene function. To generalize the intended target to other relatable targets, this assay endpoint is annotated to the dna binding intended target family, where the subfamily is heat shock protein.
# Human liver HepG2 cells are transiently transfected with multiple reporter transcription units (MRTUs) in 6-well plates using FuGene 6 reagent (Roche; 3 ml FuGene/1 mg DNA). The MRTU constructs are regulated by a cis-regulating element (promoter). […] A major difference between the CIS and TRANS system is that in CIS activities of endogenous TFs are measured, whereas the TRANS assay evaluates changes in activities of exogenous, chimeric NR-Gal4 proteins. […] At the end of 24 hour incubation, total RNA was isolated using TriZol reagent (Invitrogen). The isolated RNA is then reverse-transcribed using oligo(dT) primer and Mo-MLV reverse transcriptase (Invitrogen) with DNAse I (Ambion) treatment for 30 min. The one-tenth of the produced cDNA was amplified by PCR using Taq DNA polymerase (Invitrogen) and two reporter sequence-specific primers. The PCR products were fluorescently labeled by primer extension with 6-arboxyfluorescein (6-FAM) 5'-labeled reporter sequence-specific primer (2 min at 95 C, 20 s at 68 C and 10 min at 72 C) and these products were digested with 5U of HpaI (New England Biolabs) for 2h at 37 C. The fragments were purified using Qiaquick PCR columns (Qiagen), analyzed on an ABI 3130xL genetic analyzer (Applied Biosystems) with peak positions identified by using a set of X-rhodamine (ROX)-labeled MapMarker1000 molecular weight standards (BioVentures). The raw capillary electrophoresis data was processed using Attagraph software (Attagene).
# Sequence of Heat shock factor protein 1 (Homo sapiens) (Q00613 whole entry, looked up): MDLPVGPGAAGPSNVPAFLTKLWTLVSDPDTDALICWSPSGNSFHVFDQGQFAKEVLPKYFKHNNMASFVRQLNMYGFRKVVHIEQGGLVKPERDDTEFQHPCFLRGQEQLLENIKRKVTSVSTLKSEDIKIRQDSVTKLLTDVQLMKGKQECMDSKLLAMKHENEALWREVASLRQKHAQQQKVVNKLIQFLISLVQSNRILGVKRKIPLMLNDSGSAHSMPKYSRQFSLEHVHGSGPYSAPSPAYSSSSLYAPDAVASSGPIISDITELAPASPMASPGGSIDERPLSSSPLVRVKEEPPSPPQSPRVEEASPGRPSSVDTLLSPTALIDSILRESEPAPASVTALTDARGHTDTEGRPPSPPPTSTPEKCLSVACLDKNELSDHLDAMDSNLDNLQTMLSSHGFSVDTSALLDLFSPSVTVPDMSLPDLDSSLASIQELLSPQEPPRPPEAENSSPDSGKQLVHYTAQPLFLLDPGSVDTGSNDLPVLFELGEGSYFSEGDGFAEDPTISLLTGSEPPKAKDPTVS
Compound,outcome,AC50
Cc1cccc(N)n1,inactive,
CCCCNc1ccc(NCCCC)c2c1C(=O)c1ccccc1C2=O,inactive,
c1ccc2c(c1)ccc1cc3c(ccc4ccccc43)cc12,inactive,
COc1ccc(C(Cl)=C(c2ccc(OC)cc2)c2ccc(OC)cc2)cc1,inactive,
O=c1[nH]c(=O)c2[nH]c(=O)[nH]c2[nH]1,inactive,
COC(=O)c1c(C)cc(O)c(C)c1O,inactive,
CC=C1CC2C=CC1C2 (stereo not given),inactive,
COc1ccc([C@@H]2CC(=O)c3c(O)cc(O[C@@H]4O[C@H](CO[C@@H]5O[C@@H](C)[C@H](O)[C@@H](O)[C@H]5O)[C@@H](O)[C@H](O)[C@H]4O)cc3O2)cc1OC,inactive,
CCCCCCCCCCCCCOP(=O)(O)O,inactive,
CCN(CCO)c1cccc(C)c1,inactive,
Cc1cc(C)c(C(=O)O)c(C)c1,inactive,
FC(F)(F)C(=NOCC1OCCO1)c1ccc(Cl)cc1,inactive,
O=C(O)c1cc(Cl)cc([N+](=O)[O-])c1Cl,inactive,
CCc1ccc2c(c1)C(=O)c1ccccc1C2=O,inactive,
C=C[C@](C)(O)CC[C@@H]1[C@@]2(C)CCCC(C)(C)[C@@H]2CC[C@@]1(C)O,inactive,
Cc1ccc([N+](=O)[O-])cc1S(=O)(=O)O,inactive,
Nc1ccc(N=Nc2ccccc2)c(N)n1,inactive,
O=c1cc[nH]c(=S)[nH]1,inactive,
CC(C)c1ccc2c(c1)CC[C@H]1[C@](C)(CN)CCC[C@]21C,,6.29 µM (active)
O=C(O)CC(C(=O)O)C(CC(=O)O)C(=O)O (stereo not given),inactive,

Compound,outcome,AC50
NC(=O)NNC(N)=O,inactive,
NC(=O)C1CO1 (stereo not given),inactive,
CC(=O)OCC(=O)[C@@]12N=C(C)O[C@@H]1C[C@H]1[C@@H]3CCC4=CC(=O)C=C[C@]4(C)[C@H]3[C@@H](O)C[C@@]12C,inactive,
CCCC(=O)OCc1ccccc1,inactive,
O=C1Nc2ccccc2C1(c1ccc(O)cc1)c1ccc(O)cc1,,163 µM (active)
C=C(C)c1cccc(C(C)(C)N=C=O)c1,inactive,
N=c1ccn2c(n1)O[C@H]1[C@H](O)[C@@H](CO)O[C@H]12,inactive,
CCOC(=O)CC,inactive,
O=C(Cl)c1cc(C(=O)Cl)cc(C(=O)Cl)c1,,100 µM (active)
CCCCOCCOC(=O)COc1nc(Cl)c(Cl)cc1Cl,inactive,
CC(=O)OC(C)C,inactive,
NCCCN1CCN(CCCN)CC1,inactive,
C=CC(C)(CCC=C(C)C)OC(=O)CC(C)C (stereo not given),,155 µM (active)
CN(C)CCCN(C)C,inactive,
COC(F)(F)C(F)(C(F)(F)F)C(F)(F)F,inactive,
OC1OCCOC1O (stereo not given),inactive,
Nc1ccc(Cl)cc1Cl,inactive,
C=C(C)[C@H]1CC=C(C)CC1,inactive,
O=C(c1ccccc1)C1CCC1,inactive,
CC1(C)O[C@@H]2C[C@H]3[C@@H]4C[C@H](F)C5=CC(=O)CC[C@]5(C)[C@H]4[C@@H](O)C[C@]3(C)[C@]2(C(=O)CO)O1,inactive,
